Screening data: PubChem, National Center for Advancing Translational Sciences (NCATS)
Sampled rows, rich in hits. Any-hit rate of the full collection: about 19%.
IL-1B inflam inh: inhibitors of inflammasome signaling (IL-1 beta secretion); activity change, % at 57.5 µM; THP-1 LPS/ATP IL-1B secretion, AlphaLISA, 16 h; hits give low values; actives 4.7% (n = 360,000); in the data active = activity change below about -50%; inconclusive = mostly about -30% to -49%
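THP-1 cells pretreated 1 hr with compounds (up to 57.5 uM final), then stimulated with LPS (250 ng/mL final) plus ATP (1.25 mM final); secreted IL-1B measured by AlphaLISA after 16 hr, decreased signal indicating inhibition.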
HT1080 IDH1KD tx: HT-1080 IDH1 knockdown cell toxicity (counter line); HT-1080 IDH1 knockdown viability, ATP luminescence, 48 h; Potency, µM (highest dose often 46.1 µM), for the others: top-dose activity, negative = toxicity, most hits filed as cytotoxic; actives 2% (n = 360,000);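 also: potency is read from the fitted curve at half-maximal effect; 0% = DMSO wells and -100% = cell-free medium wells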
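Luminescent ATP read-out (CellTiter-Glo, 10 min at room temperature) after 48 h compound exposure at 37 °C gave viability of IDH1-knockdown HT-1080 cells. Activity was normalised to DMSO and cell-free wells, then fitted as concentration-response curves.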
DT40 TDP1 no CPT: qHTS for Inhibitors of human tyrosyl-DNA phosphodiesterase 1 (TDP1): qHTS in cells in absence of CPT. DT40 Tdp1-/- hTDP1 cells, no CPT, ATP luminescence, 48 h. AID 686978, 2013. actives 15% (n = 420,000). Potency, µM (series often up to 46.2 µM), without a hit: at the highest dose activity change, negative = growth inhibition, usual class: inhibitors; also: potency is read from the fitted curve at half-maximal effect; nearly all actives have a fitted effect of over 55% in size
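Compound effects on proliferation are scored in DT40 Tdp1-/-;hTDP1 cells in the absence of CPT. ATP levels (CellTiter-Glo luminescence) are recorded after a ≥48 hr, 37 °C incubation.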
HT1080NT lethal: kills 2HG-producing HT-1080-NT fibrosarcoma cells; AID 686970; HT-1080-NT fibrosarcoma viability, CellTiter-Glo ATP luminescence, 48 h; Potency, µM (doses to about 46.1 µM), inactives show at the top dose activity, negative = less viability, hits mostly cytotoxic; actives 1.6% (n = 360,000);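 also: NT is the 2HG producing partner of a matched IDH1 knockdown line; potency is read from the fitted curve at half-maximal effect; 0% = DMSO-treated cells and -100% = media-only wells without cells; nearly all actives have a fitted effect of over 55% in size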
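Fibrosarcoma NT cells, 750 per well in 5% FBS RPMI, were exposed to compound for 48 hours. Viability: CellTiter-Glo luminescence.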
TDP1 cell CPT: DT40-hTDP1 cell growth loss with CPT. chicken DT40 Tdp1-/-;hTDP1 cells + 20 nM CPT, ATP luminescence, 48 h. Potency, µM (series often up to 46.2 µM), for the others: at the highest dose activity change, negative = growth inhibition, most hits filed as inhibitors. actives 12% (n = 420,000); also: potency is read from the fitted curve at half-maximal effect; nearly all actives have a fitted effect of over 55% in size
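Chicken DT40 Tdp1-/- cells stably complemented with human TDP1 were seeded at 400 cells/well in medium containing 20 nM camptothecin, exposed to pin-transferred compounds, and grown at 37 °C for at least 48 hr. Viability was read as ATP luminescence.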
Active calls of the source: *; u = inconclusive; x = no result shown; [ ] = remark or other dose. Unless noted, calls follow the shape of the dose curve; as a rule, active = well fitted curve in the direction sought with a large enough effect; inconclusive = small, poorly fitted or top-dose-only effect, or another doubt; inactive = no such curve, though single readings can be large; an effect the other way counts as inactive or inconclusive. Unless noted, % is scaled to controls: 0 for no effect and ±100 for the full control effect.

SMILES | IL-1B inflam inh | HT1080 IDH1KD tx | DT40 TDP1 no CPT | HT1080NT lethal | TDP1 cell CPT
O=C(COC(=O)CNS(=O)(=O)c1ccc2ccccc2c1)Nc1ccccc1Sc1ccccc1 | 13 | -1% | u | 0% | -19%
Cc1cccc(/C=N/NC(=O)c2cc(C)nc3ccccc23)n1 | -10 | 0% | u | 15% | u
CCOC(=O)/C(=C/C=C1\Sc2cc(C)c(C)cc2N1CC)C(C)=O | -92* | -5% | 2.3µM* | -8% | 4.6µM*
Cc1ccc(S(=O)(=O)N(C)CCCC(=O)NC(C)(C)CO)cc1 | -12 | 19% | -2% | u | -10%
O=C(NNc1nc(-c2ccccc2)c2cc(Br)ccc2n1)c1ccc(S(=O)(=O)N2CCCCC2)cc1 | -6 | -8% | u | -9% | u
COc1ccc2cc3c(N)nn(C(=O)c4ccccc4Cl)c3nc2c1 | -65* | -9% | u | u | 1.6µM*
O=C(Nc1nc(-c2ccc(F)cc2)cs1)c1cccnc1 | 8 | 2% | u | 17% | -16%
O=C(CCn1cnc2onc(-c3ccc(F)cc3)c2c1=O)N1CCN(c2ccc(F)cc2)CC1 | x | x | 18µM* | x | 23µM*
N#C/C(=C\Nc1ccc2cn[nH]c2c1)c1nc(-c2ccccc2)cs1 | 15 | u | 16µM* | u | u
CCCCCC(=O)Nc1cccc(C2=NOC3(C2)C[C@@H](C(N)=O)N(C(=O)c2ccc(Cl)cc2)C3)c1 (stereo not given in full) | u | 0% | u | -3% | u
COCCn1c(C)cc(C2=NNC(=Nc3ccccc3)SC2)c1C | 4 | -2% | 16µM* | -4% | 22µM*
CCn1c(C)nc2cc(C(=O)NNC(=S)NC(=O)c3ccc(OC)cc3)ccc21 | -6 | -27% | u | -2% | u
Cc1ccc(N2C(S)=C(C#N)C(=O)NC2c2ccco2)cc1 (stereo not given) | 39 | 0% | u | u | 23µM*
Cc1cccc(N2CCN(C(=O)c3ccc4c(c3)NC(=O)C(CSCc3cccc(F)c3)N4)CC2C)c1 (stereo not given) | 18 | -17% | u | 9% | u
COc1ccc(-n2c(=O)cnc3cnc(Oc4ccccc4)nc32)cc1 | x | x | u | x | -6%
Cn1c(=O)c2c(nc(N3CCc4ccccc4C3)n2Cc2ccccc2F)n(C)c1=O | 5 | -1% | 16µM* | 0% | 13µM*
COC(=O)CSc1ccc2nnc(-c3ccc(OC)c(OC)c3)n2n1 | -16 | 0% | u | 4% | -11%
COc1ccc(C(=O)C2CCN(C(=S)NCCc3ccc(OC)c(OC)c3)CC2)cc1 | -10 | -21% | 12µM* | -4% | 16µM*
O=C(CSc1ccc(-c2ccc(F)cc2)nn1)NCCc1ccccc1 | 13 | 0% | -6% | 1% | -4%
O=C(CCn1c2c(c3ccccc31)CCCC2)NNC(=O)c1ccccc1[N+](=O)[O-] | -3 | -14% | 7.3µM* | -12% | u
CCN(CC)CCNC(=O)C1c2cc(OC)c(OC)cc2C(=O)N(C)C1c1cccs1 (stereo not given) | 20 | -1% | 21% | -11% | -8%
C[C@@H]1CN([C@@H](C)CO)S(=O)(=O)c2ccc(C#Cc3cccc(F)c3)cc2O[C@@H]1CN(C)CC1CC1 | -29 | -15% | u | -13% | u
CCOc1ccc(N(CC(=O)NCc2ccc(OC)cc2)S(C)(=O)=O)cc1 | -9 | 7% | -24% | 13% | u
COc1cc(NC(=O)c2ccc(-c3cn[nH]c3)c3ccoc23)cc(OC)c1OC | -74* | 3% | 13µM* | -1% | 12µM*
COC(=O)c1cc(NC(=O)c2cc(C(C)(C)C)nn2Cc2ccc(F)cc2)ccc1N1CCOCC1 | u | -7% | 18µM* | -14% | u
SMILES | IL-1B inflam inh | HT1080 IDH1KD tx | DT40 TDP1 no CPT | HT1080NT lethal | TDP1 cell CPT
Cc1cc(=O)oc2cc(OCC(=O)Nc3nccs3)ccc12 | -6 | 11% | -28% | 17% | 2%
Cc1ccc(/C=C/c2onc(C)c2S(=O)(=O)N2CCC(C(=O)N3CCCCC3)CC2)cc1 | u | -5% | u | -6% | u
O=C(Nc1ccc(F)cc1)NC1CCCc2ccccc21 (stereo not given) | 25 | -5% | -2% | -1% | -25%
CN1CCN(C(=O)CSc2nc(-c3ccncc3)ccc2C#N)CC1 | -61* | 0% | -2% | 2% | 16%
N#Cc1ccccc1NC(=O)Nc1cccc(Cl)c1 | 0 | 6% | -21% | 3% | 11%
O=C1OC(O)c2cccc3cccc1c23 (stereo not given) | -3 | 0% | 1% | 3% | 10%
CCCCc1c(-c2ccccc2OC)ncn1Cc1ccc(-c2ccccc2)cc1 | u | u | 21µM* | u | 15µM*
c1ccc(-c2nc(CSc3n[nH]c(-c4cccs4)n3)cs2)cc1 | 26 | -17% | -19% | 0% | -10%
O=C(c1ccc(CS(=O)c2ccc(F)cc2)o1)N1CCN(C2CCCCC2)CC1 (stereo not given) | 44 | 11% | 0% | 10% | -3%
COC(=O)c1ccccc1NC(=O)CSc1nc2ccsc2c(=O)n1CCC(C)C | x | x | -2% | x | 1%
COc1cccc(NC(=O)CN(C)C(=O)c2cc(C)oc2C)c1 | -2 | 1% | 24% | 1% | 2%
CCOC(=O)CSc1nc2ccccc2c(=O)n1CC1COc2ccccc2O1 (stereo not given) | 39 | -9% | 18µM* | -5% | u
CCOC(=O)C1=C(C)NC(=O)NC1c1ccccc1OCc1c(F)cccc1Cl (stereo not given) | -9 | -16% | 16µM* | -10% | 23µM*
O=Cc1cc(OCc2ccccc2)ccc1[B-](F)(F)F | -3 | -16% | 2.1µM* | -22% | 1.3µM*
Cc1ccc(S(=O)(=O)Nc2ccccc2C(=O)N2CCN(C)CC2)cc1 | 15 | 2% | 8% | -1% | 4%
Cc1c(C(=O)NC2CCN(Cc3ccccc3)C2)oc2c(Cl)cccc12 (stereo not given) | -88* | u | -22% | u | u
Cc1ccc(C(=O)N(C)CCOc2ccccc2)cc1S(=O)(=O)N1CCCCC1 | 0 | -5% | u | -7% | 18µM*
O=c1c2ccccc2nc2n1-c1ccccc1CCC2 | 5 | 3% | 16µM* | 5% | u
O=C(NC1CCOc2ccccc21)c1ccc(Cl)nc1 (stereo not given) | 20 | 0% | 6% | -4% | 14%
